# Data taken from PMC7862700, “An all-to-all approach to the identification of sequence-specific readers for epigenetic DNA modifications on cytosine”.
# What was measured:
# Test in all cases: DAPPL (digital affinity profiling via proximity ligation, sequencing); 10 mM Tris-HCl pH 7.5, 50 mM NaCl, 1 mM DTT, 4% glycerol, room temperature, 30 min; GST-TFs on glutathione beads, 16-mer random dsDNA library, 0.1% formaldehyde crosslink after washing; high values mean tight binding
# ELK3 = molecular target: T1, ELK3 (Homo sapiens, UniProt P41970 1-407); settings: protein: recombinant; tags: N-terminal GST; dsDNA, one strand shown
# T1 sequence: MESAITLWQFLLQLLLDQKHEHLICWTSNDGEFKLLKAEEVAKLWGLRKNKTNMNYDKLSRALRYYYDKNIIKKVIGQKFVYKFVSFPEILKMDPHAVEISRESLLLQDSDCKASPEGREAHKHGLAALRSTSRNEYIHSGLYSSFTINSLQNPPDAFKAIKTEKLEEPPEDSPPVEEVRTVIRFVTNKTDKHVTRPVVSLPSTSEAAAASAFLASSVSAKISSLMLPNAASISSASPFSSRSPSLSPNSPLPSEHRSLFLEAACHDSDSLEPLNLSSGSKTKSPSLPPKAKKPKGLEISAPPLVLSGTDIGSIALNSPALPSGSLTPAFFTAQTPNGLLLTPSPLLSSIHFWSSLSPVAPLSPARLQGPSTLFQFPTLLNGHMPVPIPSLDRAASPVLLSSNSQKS
# Outline: (§1)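 Binding signal is each hexamer's read frequency for a factor divided by its frequency in the tag-only sample. The factors were GST-fused human transcription factors from yeast, captured on glutathione beads, DNA-barcoded and pooled with that sample. Pools were incubated with 200 nmole of a random double-stranded 16-mer DNA library in Tris/NaCl/DTT/glycerol buffer at room temperature for 30 min, then washed, crosslinked with 0.1% formaldehyde, proximity-ligated with BsaI/T4 ligase (1 h, 37 °C), PCR-amplified and sequenced on an Illumina NextSeq500.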
# HSF1 = HSF1 (Homo sapiens, UniProt Q00613 1-529); settings: protein: recombinant; tags: N-terminal GST; chain copies: 3; dsDNA, one strand shown
# Outline: as §1
# ELF4 = ELF4 (Homo sapiens, UniProt Q99607 1-663); settings: protein: recombinant; tags: N-terminal GST; dsDNA, one strand shown
# Outline: as §1
# ELK4 = molecular target: T2, ELK4 (Homo sapiens, UniProt P28324-2 1-405); settings: protein: recombinant; tags: N-terminal GST; dsDNA, one strand shown
# T2 sequence: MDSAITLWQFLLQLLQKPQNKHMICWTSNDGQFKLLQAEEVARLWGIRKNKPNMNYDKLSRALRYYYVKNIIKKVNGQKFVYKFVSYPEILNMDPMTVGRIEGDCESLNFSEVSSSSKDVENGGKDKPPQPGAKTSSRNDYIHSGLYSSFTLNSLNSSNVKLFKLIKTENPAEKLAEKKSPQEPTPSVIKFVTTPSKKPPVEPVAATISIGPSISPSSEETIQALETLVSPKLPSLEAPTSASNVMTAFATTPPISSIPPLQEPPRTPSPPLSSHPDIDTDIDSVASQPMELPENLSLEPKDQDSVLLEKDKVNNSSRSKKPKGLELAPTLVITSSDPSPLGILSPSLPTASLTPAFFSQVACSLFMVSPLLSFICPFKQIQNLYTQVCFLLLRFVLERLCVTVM
# Outline: as §1
# ETV2 = molecular target: T3, ETV2 (Homo sapiens, UniProt O00321 1-342); settings: protein: recombinant; tags: N-terminal GST; dsDNA, one strand shown
# T3 sequence: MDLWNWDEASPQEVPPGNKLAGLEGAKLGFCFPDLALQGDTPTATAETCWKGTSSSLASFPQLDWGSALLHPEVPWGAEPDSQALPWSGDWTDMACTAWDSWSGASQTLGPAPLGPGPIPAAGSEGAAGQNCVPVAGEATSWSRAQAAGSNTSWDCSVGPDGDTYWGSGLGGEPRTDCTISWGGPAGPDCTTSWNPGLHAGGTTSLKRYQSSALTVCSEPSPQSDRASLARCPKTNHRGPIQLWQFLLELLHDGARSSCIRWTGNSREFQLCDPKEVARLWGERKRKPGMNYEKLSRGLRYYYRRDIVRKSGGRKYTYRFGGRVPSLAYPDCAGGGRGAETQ
# Outline: as §1
# ELF3 = molecular target: T4, ELF3 (Homo sapiens, UniProt P78545 1-371); settings: protein: recombinant; tags: N-terminal GST; dsDNA, one strand shown
# T4 sequence: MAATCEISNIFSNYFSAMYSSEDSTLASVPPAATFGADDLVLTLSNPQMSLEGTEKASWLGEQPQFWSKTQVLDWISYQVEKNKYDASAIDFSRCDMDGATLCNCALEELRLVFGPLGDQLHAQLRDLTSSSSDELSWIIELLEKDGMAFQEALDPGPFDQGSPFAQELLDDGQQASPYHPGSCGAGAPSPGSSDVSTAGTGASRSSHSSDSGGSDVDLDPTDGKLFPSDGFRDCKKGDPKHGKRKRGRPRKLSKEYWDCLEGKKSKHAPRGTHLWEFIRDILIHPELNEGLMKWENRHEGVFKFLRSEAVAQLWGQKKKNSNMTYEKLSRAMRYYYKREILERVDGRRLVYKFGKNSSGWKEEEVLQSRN
# Outline: as §1
# CRX = CRX (Homo sapiens, UniProt O43186 1-299); settings: protein: recombinant; tags: N-terminal GST; dsDNA, one strand shown
# Outline: as §1
# ETV7 = molecular target: T5, ETV7 (Homo sapiens, UniProt Q9Y603 1-341); settings: protein: recombinant; tags: N-terminal GST; dsDNA, one strand shown
# T5 sequence: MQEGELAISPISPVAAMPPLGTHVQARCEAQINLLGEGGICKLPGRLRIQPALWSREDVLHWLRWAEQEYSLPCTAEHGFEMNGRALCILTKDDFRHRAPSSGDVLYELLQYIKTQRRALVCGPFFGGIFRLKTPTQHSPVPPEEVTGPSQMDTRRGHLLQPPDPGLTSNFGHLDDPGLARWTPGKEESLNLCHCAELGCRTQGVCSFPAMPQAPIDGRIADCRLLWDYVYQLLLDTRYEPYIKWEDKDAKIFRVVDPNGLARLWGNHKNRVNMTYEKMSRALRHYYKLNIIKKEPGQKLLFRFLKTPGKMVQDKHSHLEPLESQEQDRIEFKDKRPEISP
# Outline: as §1
# ERG = molecular target: T6, ERG (Homo sapiens, UniProt P11308 1-479); settings: protein: recombinant; tags: N-terminal GST; dsDNA, one strand shown
# T6 sequence: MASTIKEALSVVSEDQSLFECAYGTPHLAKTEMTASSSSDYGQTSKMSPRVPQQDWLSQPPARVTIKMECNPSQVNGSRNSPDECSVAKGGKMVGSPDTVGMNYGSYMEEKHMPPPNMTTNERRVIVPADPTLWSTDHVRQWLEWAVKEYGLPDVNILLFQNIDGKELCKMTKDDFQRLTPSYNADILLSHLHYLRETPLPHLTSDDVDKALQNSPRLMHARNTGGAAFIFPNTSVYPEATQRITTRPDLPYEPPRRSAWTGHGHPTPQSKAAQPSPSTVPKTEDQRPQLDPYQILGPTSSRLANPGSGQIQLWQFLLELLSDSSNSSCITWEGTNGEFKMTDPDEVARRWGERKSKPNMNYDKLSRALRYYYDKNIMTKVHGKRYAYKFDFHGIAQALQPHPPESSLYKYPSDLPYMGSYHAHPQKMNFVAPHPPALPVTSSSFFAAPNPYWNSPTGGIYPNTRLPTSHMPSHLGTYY
# Outline: as §1
# SPIC = molecular target: T7, SPIC (Homo sapiens, UniProt Q8N5J4 1-248); settings: protein: recombinant; tags: N-terminal GST; dsDNA, one strand shown
# T7 sequence: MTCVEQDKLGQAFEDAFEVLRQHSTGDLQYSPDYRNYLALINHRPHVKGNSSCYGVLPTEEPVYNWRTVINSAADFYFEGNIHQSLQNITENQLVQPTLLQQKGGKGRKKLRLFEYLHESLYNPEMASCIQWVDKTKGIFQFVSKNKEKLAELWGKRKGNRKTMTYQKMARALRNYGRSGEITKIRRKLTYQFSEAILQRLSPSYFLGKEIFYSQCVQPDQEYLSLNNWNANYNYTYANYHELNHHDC
# Outline: as §1
# ERF = molecular target: T8, ERF (Homo sapiens, UniProt P50548 1-548); settings: protein: recombinant; tags: N-terminal GST; dsDNA, one strand shown
# T8 sequence: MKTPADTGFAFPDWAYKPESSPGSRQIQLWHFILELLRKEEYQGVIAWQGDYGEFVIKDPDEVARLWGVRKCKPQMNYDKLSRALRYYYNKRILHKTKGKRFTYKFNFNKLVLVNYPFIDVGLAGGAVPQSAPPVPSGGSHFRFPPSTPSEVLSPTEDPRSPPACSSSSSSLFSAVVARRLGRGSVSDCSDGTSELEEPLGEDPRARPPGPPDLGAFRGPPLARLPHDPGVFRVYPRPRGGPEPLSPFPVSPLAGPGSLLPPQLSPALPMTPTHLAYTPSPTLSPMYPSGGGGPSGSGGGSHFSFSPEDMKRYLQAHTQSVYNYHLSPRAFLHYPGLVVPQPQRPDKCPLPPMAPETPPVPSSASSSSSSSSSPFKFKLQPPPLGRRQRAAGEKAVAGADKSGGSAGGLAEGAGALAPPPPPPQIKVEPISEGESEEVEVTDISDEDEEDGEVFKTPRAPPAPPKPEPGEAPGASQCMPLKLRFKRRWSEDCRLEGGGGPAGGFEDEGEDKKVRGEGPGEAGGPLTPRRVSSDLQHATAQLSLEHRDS
# Outline: as §1
# SPDEF = molecular target: T9, SPDEF (Homo sapiens, UniProt O95238 1-335); settings: protein: recombinant; tags: N-terminal GST; dsDNA, one strand shown
# T9 sequence: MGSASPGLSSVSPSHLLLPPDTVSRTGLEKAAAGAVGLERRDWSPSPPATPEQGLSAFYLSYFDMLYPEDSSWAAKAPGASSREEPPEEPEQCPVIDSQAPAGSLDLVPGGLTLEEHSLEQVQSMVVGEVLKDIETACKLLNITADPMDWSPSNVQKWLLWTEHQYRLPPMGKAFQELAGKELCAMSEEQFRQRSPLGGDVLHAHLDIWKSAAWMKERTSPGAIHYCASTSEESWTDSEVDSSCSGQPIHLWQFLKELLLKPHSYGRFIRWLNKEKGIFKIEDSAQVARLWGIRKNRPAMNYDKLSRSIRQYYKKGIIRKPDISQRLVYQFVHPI
# Outline: as §1
# HSF1, sequence (Q00613 whole entry): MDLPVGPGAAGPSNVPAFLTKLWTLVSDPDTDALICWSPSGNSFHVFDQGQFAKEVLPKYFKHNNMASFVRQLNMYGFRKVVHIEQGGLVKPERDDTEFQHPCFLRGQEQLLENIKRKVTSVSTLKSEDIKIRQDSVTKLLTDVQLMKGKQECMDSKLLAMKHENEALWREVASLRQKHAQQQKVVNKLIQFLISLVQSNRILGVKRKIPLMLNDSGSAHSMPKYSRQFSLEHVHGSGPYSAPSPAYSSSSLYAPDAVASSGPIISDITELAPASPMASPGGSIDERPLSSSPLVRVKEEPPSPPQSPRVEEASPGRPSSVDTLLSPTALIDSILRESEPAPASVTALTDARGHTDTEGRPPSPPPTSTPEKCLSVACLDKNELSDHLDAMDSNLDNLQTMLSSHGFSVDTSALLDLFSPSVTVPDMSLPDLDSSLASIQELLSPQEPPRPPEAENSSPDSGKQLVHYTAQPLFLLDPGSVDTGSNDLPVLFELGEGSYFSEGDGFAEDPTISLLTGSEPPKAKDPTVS
# CRX, sequence (O43186 whole entry): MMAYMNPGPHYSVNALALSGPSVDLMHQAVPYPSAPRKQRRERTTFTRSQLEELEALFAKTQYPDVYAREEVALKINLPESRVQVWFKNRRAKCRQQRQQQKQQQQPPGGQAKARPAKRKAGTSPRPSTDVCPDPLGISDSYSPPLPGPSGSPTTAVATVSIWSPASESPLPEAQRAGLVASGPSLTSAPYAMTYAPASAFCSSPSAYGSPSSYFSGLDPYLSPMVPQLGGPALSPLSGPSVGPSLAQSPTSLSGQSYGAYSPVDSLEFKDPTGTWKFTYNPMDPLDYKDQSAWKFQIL
# ELF4, sequence (Q99607 whole entry): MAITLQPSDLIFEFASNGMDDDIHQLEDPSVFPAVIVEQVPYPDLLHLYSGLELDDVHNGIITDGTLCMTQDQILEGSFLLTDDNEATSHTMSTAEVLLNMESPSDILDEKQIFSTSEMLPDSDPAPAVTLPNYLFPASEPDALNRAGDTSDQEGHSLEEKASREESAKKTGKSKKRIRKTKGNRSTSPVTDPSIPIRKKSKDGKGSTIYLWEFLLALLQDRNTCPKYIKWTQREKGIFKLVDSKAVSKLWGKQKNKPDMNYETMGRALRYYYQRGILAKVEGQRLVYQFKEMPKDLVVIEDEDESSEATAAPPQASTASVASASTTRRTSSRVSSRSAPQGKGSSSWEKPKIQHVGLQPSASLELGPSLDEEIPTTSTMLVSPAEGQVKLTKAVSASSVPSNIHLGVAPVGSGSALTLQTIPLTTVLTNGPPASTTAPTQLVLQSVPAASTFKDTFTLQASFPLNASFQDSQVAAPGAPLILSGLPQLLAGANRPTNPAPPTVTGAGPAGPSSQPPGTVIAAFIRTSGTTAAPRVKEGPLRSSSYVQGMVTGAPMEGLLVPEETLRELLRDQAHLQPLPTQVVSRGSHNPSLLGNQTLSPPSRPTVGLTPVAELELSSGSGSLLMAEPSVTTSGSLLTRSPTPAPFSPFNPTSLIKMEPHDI
sequence,measurement,setting,value
CCAGAA,binding signal,ELK3,"1 fold enrichment (6-mer frequency, TF over GST control)"
same,binding signal,HSF1,"3.7 fold enrichment (6-mer frequency, TF over GST control)"
same,binding signal,ELF4,"1.05 fold enrichment (6-mer frequency, TF over GST control)"
same,binding signal,ELK4,"1.06 fold enrichment (6-mer frequency, TF over GST control)"
same,binding signal,ETV2,"1.05 fold enrichment (6-mer frequency, TF over GST control)"
same,binding signal,ELF3,"1.07 fold enrichment (6-mer frequency, TF over GST control)"
same,binding signal,CRX,"1.49 fold enrichment (6-mer frequency, TF over GST control)"
same,binding signal,ETV7,"1.05 fold enrichment (6-mer frequency, TF over GST control)"
AGAACC,binding signal,ERG,"1.01 fold enrichment (6-mer frequency, TF over GST control)"
same,binding signal,HSF1,"1.55 fold enrichment (6-mer frequency, TF over GST control)"
same,binding signal,SPIC,"1.03 fold enrichment (6-mer frequency, TF over GST control)"
same,binding signal,ELF3,"1.06 fold enrichment (6-mer frequency, TF over GST control)"
GAATAG,binding signal,HSF1,"1.11 fold enrichment (6-mer frequency, TF over GST control)"
same,binding signal,ELK4,"1.02 fold enrichment (6-mer frequency, TF over GST control)"
same,binding signal,ETV2,"1.03 fold enrichment (6-mer frequency, TF over GST control)"
same,binding signal,ERF,"1.08 fold enrichment (6-mer frequency, TF over GST control)"
same,binding signal,SPDEF,"1.02 fold enrichment (6-mer frequency, TF over GST control)"
